Experimental data: the supplement of paper PMC12282887
± gives the standard deviation of the averaged measurements.

Experiments:
Assay in all cases: promoter activity interaction Z-score (Lux/OD deviation from empty-vector control); higher = stronger promoter induction by the compound
[1] = test system: E. coli BW25113 acrABp lux reporter
In short: (§1)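 E. coli BW25113 (wild type or marA, soxS or rob deletion) carrying low-copy luxCDABE promoter reporters grew in 40 µl LB Lennox in 384-well plates at 37°C. Each compound was tested at four 1:2 dilutions in biological duplicates. OD600 and luminescence were read every 30 min for 12 h. Areas were taken over 0–8 h (wild type) or 1–9 h (mutants), and wells below 10% of median growth area were removed. The score is the Z-transformed residual of growth-normalised luminescence fitted against the empty-vector control.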

[2] = test system: E. coli BW25113 marRABp lux reporter
In short: as §1

[3] = test system: E. coli BW25113 micFp lux reporter
In short: as §1

[4] = test system: E. coli BW25113 ompFp lux reporter
In short: as §1

[5] = test system: E. coli BW25113 robp lux reporter
In short: as §1

[6] = test system: E. coli BW25113 soxSp lux reporter
In short: as §1

[7] = 19.7 µg/ml, genetic background: wild type
[8] = 19.7 µg/ml, genetic background: ΔmarA
[9] = 19.7 µg/ml, genetic background: Δrob
[10] = 19.7 µg/ml, genetic background: ΔsoxS
[11] = 39.3 µg/ml, genetic background: wild type
[12] = 39.3 µg/ml, genetic background: ΔmarA
[13] = 39.3 µg/ml, genetic background: Δrob
[14] = 39.3 µg/ml, genetic background: ΔsoxS
[15] = 78.6 µg/ml, genetic background: wild type
[16] = 78.6 µg/ml, genetic background: ΔmarA
[17] = 78.6 µg/ml, genetic background: Δrob
[18] = 78.6 µg/ml, genetic background: ΔsoxS
[19] = 157.2 µg/ml, genetic background: wild type
[20] = 157.2 µg/ml, genetic background: ΔmarA
[21] = 157.2 µg/ml, genetic background: Δrob
[22] = 157.2 µg/ml, genetic background: ΔsoxS

In the case of `CC(=O)[C@H]1CC[C@H]2[C@@H]3CCC4=CC(=O)CC[C@]4(C)[C@H]3CC[C@]12C` [Progesterone], the “promoter activity interaction Z-score” value [1, 7] is reported as -0.247 ± 0.13, the “promoter activity interaction Z-score” value [1, 8] is reported as -0.405 ± 0.19 and the “promoter activity interaction Z-score” value [1, 9] is reported as -0.0328 ± 0.098. For the same compound, the “promoter activity interaction Z-score” value [1, 10] was -0.282 ± 0.25, the “promoter activity interaction Z-score” value [1, 11] was -0.262 ± 0.14 and the “promoter activity interaction Z-score” value [1, 12] was -0.838 ± 0.1. The “promoter activity interaction Z-score” value [1, 13] was -0.217 ± 0.17, the “promoter activity interaction Z-score” value [1, 14] was -0.38 ± 0.34 and the “promoter activity interaction Z-score” value [1, 15] was 0.00448 ± 0.24. The “promoter activity interaction Z-score” value [1, 16] was -0.886 ± 0.13, the “promoter activity interaction Z-score” value [1, 17] was -0.151 ± 0.044 and the “promoter activity interaction Z-score” value [1, 18] was -0.0393 ± 0.056. For the same compound, the “promoter activity interaction Z-score” value [1, 19] was -0.214 ± 0.34, the “promoter activity interaction Z-score” value [1, 20] was 0.269 ± 0.11 and the “promoter activity interaction Z-score” value [1, 21] was 0.191 ± 0.14. The “promoter activity interaction Z-score” value [1, 22] was -0.315 ± 1, the “promoter activity interaction Z-score” value [2, 7] was -0.0683 ± 0.075 and the “promoter activity interaction Z-score” value [2, 8] was 0.0187 ± 0.17. For the same compound, the “promoter activity interaction Z-score” value [2, 9] was -0.191 ± 0.093, the “promoter activity interaction Z-score” value [2, 10] was 0.0521 ± 0.092 and the “promoter activity interaction Z-score” value [2, 11] was -0.275 ± 0.28. The “promoter activity interaction Z-score” value [2, 12] was -0.0815 ± 0.0053, the “promoter activity interaction Z-score” value [2, 13] was -0.249 ± 0.035 and the “promoter activity interaction Z-score” value [2, 14] was -0.155 ± 0.11. For the same compound, the “promoter activity interaction Z-score” value [2, 15] was -0.102 ± 0.22, the “promoter activity interaction Z-score” value [2, 16] was -0.0516 ± 0.038 and the “promoter activity interaction Z-score” value [2, 17] was -0.252 ± 0.24. The “promoter activity interaction Z-score” value [2, 18] was -0.3 ± 0.093, the “promoter activity interaction Z-score” value [2, 19] was -0.0485 ± 0.46 and the “promoter activity interaction Z-score” value [2, 20] was 0.0739 ± 0.13. For the same compound, the “promoter activity interaction Z-score” value [2, 21] was -0.505 ± 0.15, the “promoter activity interaction Z-score” value [2, 22] was -0.178 ± 0.15 and the “promoter activity interaction Z-score” value [3, 7] was -0.103 ± 0.25. The “promoter activity interaction Z-score” value [3, 8] was 0.119 ± 0.028, the “promoter activity interaction Z-score” value [3, 9] was 0.0776 ± 0.12 and the “promoter activity interaction Z-score” value [3, 10] was 0.434 ± 0.5. The “promoter activity interaction Z-score” value [3, 11] was -0.0976 ± 0.35, the “promoter activity interaction Z-score” value [3, 12] was 0.123 ± 0.056 and the “promoter activity interaction Z-score” value [3, 13] was 0.0868 ± 0.01. For the same compound, the “promoter activity interaction Z-score” value [3, 14] was 0.176 ± 0.29, the “promoter activity interaction Z-score” value [3, 15] was -0.119 ± 0.33 and the “promoter activity interaction Z-score” value [3, 16] was 0.21 ± 0.0092. For the same compound, the “promoter activity interaction Z-score” value [3, 17] was -0.0152 ± 0.13, the “promoter activity interaction Z-score” value [3, 18] was 0.432 ± 0.42 and the “promoter activity interaction Z-score” value [3, 19] was -0.0937 ± 0.11. The “promoter activity interaction Z-score” value [3, 20] was 0.211 ± 0.14, the “promoter activity interaction Z-score” value [3, 21] was -0.0152 ± 0.04 and the “promoter activity interaction Z-score” value [3, 22] was 0.0431 ± 0.32. The “promoter activity interaction Z-score” value [4, 7] was -0.534 ± 0.033, the “promoter activity interaction Z-score” value [4, 8] was -0.169 ± 0.36 and the “promoter activity interaction Z-score” value [4, 9] was -0.0375 ± 0.16. For the same compound, the “promoter activity interaction Z-score” value [4, 10] was -0.19 ± 0.42, the “promoter activity interaction Z-score” value [4, 11] was -0.381 ± 0.1 and the “promoter activity interaction Z-score” value [4, 12] was -0.611 ± 0.036. The “promoter activity interaction Z-score” value [4, 13] was 0.0341 ± 0.39, the “promoter activity interaction Z-score” value [4, 14] was -0.905 ± 0.22 and the “promoter activity interaction Z-score” value [4, 15] was -0.604 ± 0.2. For the same compound, the “promoter activity interaction Z-score” value [4, 16] was -0.705 ± 0.19, the “promoter activity interaction Z-score” value [4, 17] was -0.397 ± 0.063 and the “promoter activity interaction Z-score” value [4, 18] was -0.681 ± 0.46. For the same compound, the “promoter activity interaction Z-score” value [4, 19] was -0.672 ± 0.32, the “promoter activity interaction Z-score” value [4, 20] was -0.651 ± 0.19 and the “promoter activity interaction Z-score” value [4, 21] was -1.43 ± 0.17. The “promoter activity interaction Z-score” value [4, 22] was -1.51 ± 0.4, the “promoter activity interaction Z-score” value [5, 7] was 0.215 ± 0.46 and the “promoter activity interaction Z-score” value [5, 8] was -0.134 ± 0.11. For the same compound, the “promoter activity interaction Z-score” value [5, 9] was 0.137 ± 0.78, the “promoter activity interaction Z-score” value [5, 10] was 0.0784 ± 0.35 and the “promoter activity interaction Z-score” value [5, 11] was -0.384 ± 0.091. For the same compound, the “promoter activity interaction Z-score” value [5, 12] was -0.498 ± 0.18, the “promoter activity interaction Z-score” value [5, 13] was -0.00268 ± 0.38 and the “promoter activity interaction Z-score” value [5, 14] was -0.408 ± 1.2. The “promoter activity interaction Z-score” value [5, 15] was 0.0849 ± 0.14, the “promoter activity interaction Z-score” value [5, 16] was -0.366 ± 0.29 and the “promoter activity interaction Z-score” value [5, 17] was -0.234 ± 0.65. The “promoter activity interaction Z-score” value [5, 18] was -0.171 ± 0.34, the “promoter activity interaction Z-score” value [5, 19] was -0.26 ± 0.16 and the “promoter activity interaction Z-score” value [5, 20] was -0.185 ± 0.13. For the same compound, the “promoter activity interaction Z-score” value [5, 21] was -0.798 ± 0.68, the “promoter activity interaction Z-score” value [5, 22] was -1.05 ± 0.11 and the “promoter activity interaction Z-score” value [6, 7] was -0.199 ± 0.29. For the same compound, the “promoter activity interaction Z-score” value [6, 8] was -0.22 ± 0.01, the “promoter activity interaction Z-score” value [6, 9] was 0.0249 ± 0.041 and the “promoter activity interaction Z-score” value [6, 10] was -0.00845 ± 0.063. The “promoter activity interaction Z-score” value [6, 11] was -0.25 ± 0.099, the “promoter activity interaction Z-score” value [6, 12] was -0.192 ± 0.018 and the “promoter activity interaction Z-score” value [6, 13] was -0.155 ± 0.04. The “promoter activity interaction Z-score” value [6, 14] was -0.315 ± 0.23, the “promoter activity interaction Z-score” value [6, 15] was -0.226 ± 0.1 and the “promoter activity interaction Z-score” value [6, 16] was -0.147 ± 0.072.
